In PubChem BioAssay (Tox21):
A number with no mark means an inactive call. Calls follow the shape of the dose curve; as a rule, active = well fitted cell-killing curve with a large enough effect in the repeat runs; inconclusive = weak or mixed curves, or effect the other way; inactive = flat fitted curve, though single readings scatter. Where a SMILES comes first, the peptide text is derived from it.

assay: qHTS assay to identify small molecule HDAC inhibitors - cell viability counter screen (AID 1259365); settings: HCT-116 viability, CellTiter-Glo ATP luminescence, 2 h; series mostly up to 92.4 µM; activity change, negative = cytotoxicity: at the top concentration; also: nearly all actives have a fitted effect of over 50% in size
Source text: U.S. Tox21 Program National Center for Advancing Translational Sciences [NCATS] NIH Chemical Genomics Center [NCGC] U.S. Environmental Protection Agency [EPA] National Institutes of Environmental Health Sciences [NIEHS] National Toxicology Program [NTP] U.S. Food and Drug Administration [FDA] Tox21 Assay Overview: Histone deacetylases (HDACs) are a group of epigenetic enzymes that regulate gene expression by histone deacetylation. HDACs are capable of introducing epigenetic modifications and such aberrations contribute to the onset and progression of several human diseases, thus making HDACs a popular therapeutic target. For identifying endogenous class I/II HDAC inhibitors a homogenous, luminogenic HDAC I/II cell based assay was used to measure the relative activity of class I and II HDACs from cells. Wild type HCT-116 cells were used to screen Tox21 compound libraries for identifying class I/II HDAC inhibitors.
Tox21 Assay Protocol Summary: HCT-116 cells were dispensed at 1,500 per well in 5uL of culture medium into white solid bottom 1536-well plates (Greiner Bio-One, Monroe, NC) using a Multidrop Combi (Thermo Scientific, Waltham, MA) dispenser. The assay plates were incubated at 37 C and 5% CO2 for an overnight, and then 23nL of compounds dissolved in DMSO and positive control were transferred using a Pintool station (Wako, San Diego, CA). The assay plates were incubated at 37C and 5% CO2 for 2hr. After compound treatment, 4uL of CellTiter-Glo reagent (Promega Corporation, Madison, WI) was added to each well of the assay plates using Flying Reagent Dispenser (FRD, Aurora Discovery, San Diego, CA) and incubated the assay plates at room temperature for 30min. The luminescence signal was quantified using a ViewLux plate reader (Perkin Elmer, Shelton, CT).
% is scaled to controls: 0 for no effect and ±100 for the full control effect.

Structure (SMILES) | activity change, negative = cytotoxicity
CCOc1cccc(N)c1 | 1.08%
NCc1ccc(S(N)(=O)=O)cc1 | 0.182% [at 42.5 µM]
C=CCCCC | 1.23%
CCNC(=O)NCc1cccc(Cl)c1 | -0.127% [at 42.5 µM]
CN(C)C(C)(C)CO | -4.26%
C=CCOC(=O)CCCCCC | 1.93%
CC(N)CCCC(C)(C)O (stereo not given) | 2.06% [at 42.5 µM]
CC(=O)CC(=O)OC(C)(C)C | 1.14%
Cc1ccc(N)cc1S(=O)(=O)O | -2.33%
COc1cc(/C=C/C(N)=O)cc(OC)c1OC | 1.16% [at 42.5 µM]
CCCCOCCOC(=O)COc1ccc(Cl)cc1Cl | -1.61%
Cc1ccc(C)c([N+](=O)[O-])c1 | 9.74%
CCN1CCCC1CN (stereo not given) | 1.35% [at 42.5 µM]
CCO[Si](CC)(OCC)OCC | -2.05%
CC(C)OC(=O)CCC(=O)OC(C)C | -1.97%
C=CC(=O)OCC1CCCO1 (stereo not given) | 3.53%
CC(=O)N[C@@H](CO)C(=O)N[C@@H](CC(=O)O)C(=O)N[C@@H](CCCCN)C(=O)N1CCC[C@H]1C(=O)O (Ac-SDKP-OH) | 2.97% [at 42.5 µM]
CCC(=O)CC | -1.88%
CCCCCC(C)O (stereo not given) | 1.28%
COP(=O)(O)OP(=O)(O)OC | -17.4%

Structure (SMILES) | activity change, negative = cytotoxicity
Cc1cc(C)c(C(=O)O)c(C)c1 | -0.93%
C=CCCCCCCCCC(=O)OCCCC | 0.121%
CCn1cc(C(=O)O)c(=O)c2cnc(N3CCCC3)nc21 | 0.53% [at 8.39 µM]
O=NN(CCCl)C(=O)NC1CCCCC1 | -1.09% [at 42.5 µM]
CN(C)CCCO[C@@H]1[C@H]2OC(C)(C)O[C@H]2O[C@@H]1C(O)CO (stereo not given in full) | 2.19% [at 42.5 µM]
COc1cc2c(cc1OC)CN(C(=O)[C@H](C)N[C@@H](CCc1ccccc1)C(=O)O)[C@H](C(=O)O)C2 | 0.0265% [at 42.5 µM]
CCN(CC)CCN | 1.08% [at 42.5 µM]
CN(C)CCOC(=O)C(c1ccccc1)C1(O)CCCC1 (stereo not given) | -7.86% [at 42.5 µM]
COC(=O)c1ccccc1C(=O)O | 3.26%
O=C(Cn1ccnc1[N+](=O)[O-])NCc1ccccc1 | 0.615% [at 42.5 µM]
CCOCCOCC | 1.01%
CC(O)CC(C)O (stereo not given) | -0.0106%
O=S(=O)(O)c1ccc2c(N=Nc3ccc(S(=O)(=O)O)c4ccccc34)c(O)c(S(=O)(=O)O)cc2c1 | -10.4% [at 8.39 µM]
CO[Si](CCCn1c(=O)n(CCC[Si](OC)(OC)OC)c(=O)n(CCC[Si](OC)(OC)OC)c1=O)(OC)OC | 2.29% [at 42.5 µM]
COC(=O)c1cccc(Cl)c1 | 3.87%
CC(S)C(C)S (stereo not given) | -1.28%
COC(C)(OC)OC | 1.4%
COS(=O)(=O)O | 0.273%
c1ccc2cnccc2c1 | 4.34%
C/C(CC(C)C)=N\O | 3.9%
